PubChem BioAssay AID1963317 (National Center for Advancing Translational Sciences (NCATS), 2024)
Inconclusive results are not listed. The source made the active and inactive calls. The call rests on the fitted dose curve.

molecular target: Tyrosine-protein kinase ABL1 (Homo sapiens) (UniProt P00519); assay: ABL1 kinase (ABL1-N-HiBiT) enzymatic inhibition screen - Functional assay; conditions: luminescence; series mostly up to 57.5 µM
Excerpt: National Center for Advancing Translational Sciences (NCATS),
National Institute of Health (NIH), Maryland
Discovery and optimization of novel protein-binding ligands underlies many of the methods and applications of biology, drug discovery, clinical diagnostics, and environmental toxicology. Assays for detecting the interaction of, for example, a molecule with a macromolecular target also referred to here as the target of interest (TOI) is dependent on a compatible output technology. Depending on the nature and knowledge surrounding the TOI, whether a receptor, enzyme, regulatory subunit or scaffold, or a sequence-defined nucleic acid folded into a complex tertiary structure, assay strategies can vary widely.
Here we exploit ligand-biased changes in the structural dynamics of the target protein to control reporter alpha complementation allowing a non-competitive, non-functional, non-separation measure of ligand-target interaction.
Using a chemical library of >1,200 compounds enriched for scaffolds known to be associated with the inhibition of firefly luciferase (FLuc) activity (PubChem AIDs 2309) we first illustrate and compare the Structural Dynamics Response (SDR) assay vs. the standard functional FLuc enzyme assay (2). Secondly, we show the specificity and sensitivity of the SDR for the Abelson tyrosine kinase (ABL1) compared to the serine/threonine protein kinase A, using an enriched chemical library of 128 compounds selected, in part, for activity annotated with ABL1 kinase activity using the Pharos database (3).
(1) A. S. Dixon et al., NanoLuc Complementation Reporter Optimized for Accurate Measurement of Protein Interactions in Cells.
Chemistry & Biology, 19, 1060 - 1072 (2012).
(3) K. J. Kelleher et al., Pharos 2023: an integrated resource for the understudied human proteome. Nucleic Acids Res 51, D1405-D1416 (2023).
PROTOCOL TABLE (as described by Inglese J, Shamu CE and Guy RK. 2007)
SEQUENCE No. (e.g., 1, 2, 3, etc.); […] (e.g., C. elegans, Compounds, Incubation, Read, etc.); VALUE and DESCRIPTION.
1. Reagent. Dispense 4 uL ABL1-N-HiBiT enzyme per well at a final enzyme concentration of 10 nM in buffer with 87.5 uM ATP (functional assay) into columns 2-48 of four replicate Greiner 1536-well white, solid bottom high base, medium plates per assay. Dispense respective buffer without enzyme at 4 uL/well in column 1 of assay plates using BioRaptr 2.
2. Compounds. Library compounds added at 23 nL/well by pin transfer. DMSO neutral control and imatinib positive control added at 25 nL/well, transfer by Mosquito dispenser.
3. Incubation. Incubate enzyme and compounds at room temperature for 30 min, protected from light.
4. Reagent. (Functional assay) Transfer 25 nL of abltide peptide substrate to each well of four replicate kinase assay plates with Mosquito dispenser.
5. Incubation. (Functional assay) Kinase enzyme incubated with peptide substrate for 3 h at room temperature, protected from light.
6. Reagent. (Functional assay) Add 4 uL/well of Kinase-Glo Plus reagent (Promega) to kinase activity assay plates, in the presence of ATP.
7. Detector. (Functional assay) Luminescence measured using CCD-based camera (ViewLux) with settings as follows: Exposure, 1 sec; Gain, High; Speed, Slow; Binning, 2X.
Inglese J, Shamu CE and Guy RK, Reporting data from high throughput screening of small molecule libraries, Nature Chemical Biology, 2007, 3(8): 438-441. doi.org/10.1038/nchembio0807-438.

Tyrosine-protein kinase ABL1 (Homo sapiens), sequence (P00519 whole entry, looked up): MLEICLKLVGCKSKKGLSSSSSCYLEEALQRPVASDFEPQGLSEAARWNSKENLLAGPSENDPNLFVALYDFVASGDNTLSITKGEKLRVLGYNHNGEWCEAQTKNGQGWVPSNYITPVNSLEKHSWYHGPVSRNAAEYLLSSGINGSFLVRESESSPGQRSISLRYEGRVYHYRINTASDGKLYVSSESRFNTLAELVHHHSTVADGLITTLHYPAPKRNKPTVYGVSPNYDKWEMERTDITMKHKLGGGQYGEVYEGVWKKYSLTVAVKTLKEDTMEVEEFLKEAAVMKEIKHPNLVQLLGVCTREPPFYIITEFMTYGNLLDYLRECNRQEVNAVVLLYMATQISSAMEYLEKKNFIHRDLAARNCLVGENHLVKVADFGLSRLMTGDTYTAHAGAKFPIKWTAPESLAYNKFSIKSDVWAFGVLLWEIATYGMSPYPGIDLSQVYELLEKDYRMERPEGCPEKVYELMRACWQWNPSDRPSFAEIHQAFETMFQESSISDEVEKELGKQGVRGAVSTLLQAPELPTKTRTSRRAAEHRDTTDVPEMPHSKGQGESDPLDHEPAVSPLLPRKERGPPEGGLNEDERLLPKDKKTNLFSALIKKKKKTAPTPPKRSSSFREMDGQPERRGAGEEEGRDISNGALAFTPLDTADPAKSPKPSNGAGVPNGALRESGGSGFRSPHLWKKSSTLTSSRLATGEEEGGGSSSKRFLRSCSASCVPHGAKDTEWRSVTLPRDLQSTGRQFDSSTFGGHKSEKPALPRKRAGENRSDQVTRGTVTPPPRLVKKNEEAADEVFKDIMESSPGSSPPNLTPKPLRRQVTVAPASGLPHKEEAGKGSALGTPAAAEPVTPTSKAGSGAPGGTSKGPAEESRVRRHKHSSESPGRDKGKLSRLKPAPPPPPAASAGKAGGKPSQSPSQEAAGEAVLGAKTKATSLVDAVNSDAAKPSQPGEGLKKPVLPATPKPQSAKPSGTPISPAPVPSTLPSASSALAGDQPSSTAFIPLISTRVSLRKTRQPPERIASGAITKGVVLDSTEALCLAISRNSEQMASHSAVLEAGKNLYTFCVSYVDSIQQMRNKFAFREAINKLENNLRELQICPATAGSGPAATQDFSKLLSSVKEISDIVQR

| Compound | outcome |
| --- | --- |
| Cc1[nH]nc2ccc(-c3cncc(OC[C@@H](N)Cc4c[nH]c5ccccc45)c3)cc12 | inactive |
| N#Cc1cn([C@@H]2O[C@H](CO)[C@H](O)[C@@H]2O)c2ncnc(N)c12 | inactive |
| O=C(NCCCNc1nc(Nc2ccc(N3CCOCC3)cc2)ncc1C1CC1)C1CCC1 | inactive |
| CCNC(=O)C[C@@H]1N=C(c2ccc(Cl)cc2)c2cc(OC)ccc2-n2c(C)nnc21 | inactive |
| C/C(O)=C(\C#N)C(=O)Nc1cc(Br)ccc1Br | inactive |
| O=[N+]([O-])O[C@H]1CO[C@H]2[C@@H]1OC[C@H]2O[N+](=O)[O-] | inactive |
